TLR9-MyD88 inh: blocks human TLR9 binding to MyD88 | CHO BLA complementation TLR9-MyD88, CCF4 FRET ratio | AID 504734 | 0.21% of 340,000 active | inhibition, % at 4.98 µM;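 active = inhibition above the mean over all tested compounds plus 3 SD, cut at about 21% in these data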;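 also: 0% = DMSO only wells and 100% = clavulanate BLA inhibitor control wells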
NOD2-RIPK2 inh: blocks binding of human NOD2 to RIPK2; inhibition, % at 4.98 µM; O43353; CHO BLA complementation NOD2-RIPK2, CCF4 ratio; 0.38% of 360,000 active; AID 624267; in the data active = inhibition above about 21%;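 also: 0% = vehicle only and 100% = reference blocker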
TMEM16A inh: mouse TMEM16A channel inhibition, primary screen; Q8BHY3; HEK293 TMEM16A/YFP iodide influx fluorescence, ionomycin; normalized B-score (activity score, 25-100; higher = stronger inhibition) at 10 µM; 1.2% of 310,000 active;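 active = ratio plate-corrected score three or more library SD toward inhibition, starting fluorescence score within five deviations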;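 also: score derived from kinetic fluorescence span divided by baseline fluorescence per well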
TMEM16A act: activators or potentiators of mouse TMEM16A chloride channel; 0.3% of 340,000 active; HEK293 TMEM16A/YFP-H148Q/I152L, iodide quench fluorescence; active compounds read low; AID 623877; B-score at 10 µM; Q8BHY3;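 active = fluorescence-ratio B-score plate-corrected deviation score at least 3 library SD below zero, with starting fluorescence score within 5 deviations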;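 also: channel opened by trigger with iodide after compound preincubation; score built on the fluorescence ratio of max minus min over baseline; more negative score means more quench and so TMEM16A activation or potentiation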
GRK2 aptamer HTS: inhibitors of human GRK2 displacing RNA aptamer | inhibition of aptamer binding, % at 10 µM | 0.59% of 330,000 active | AID 488847 | bead flow cytometry, FAM-aptamer displacement from GRK2;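 active = inhibition of aptamer binding above 40%, roughly 3 SD of noise, on plates passing a quality check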;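 also: median bead fluorescence of bound FAM aptamer so fluorescent compounds give negative values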
TLR4-MyD88 BLA: blocks binding of human TLR4 to MyD88 | 0.18% of 200,000 active | inhibition, % at 8.4 µM | O00206+Q99836 | HeLa CL3-4 TLR4/MyD88 BLA complementation, FRET ratio; in the data active = inhibition above about 25%;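 also: 0% = vehicle and 100% = reference inhibitor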
Starred values were filed as active, the others as inactive; i = inactive; x = no result shown. Most compounds without a hit are left out; they make up all but 2.2% or so of the library.

SMILES	TLR9-MyD88 inh	NOD2-RIPK2 inh	TMEM16A inh	TMEM16A act	GRK2 aptamer HTS	TLR4-MyD88 BLA
O=[N+]([O-])c1ccc(Oc2ccc(S(=O)(=O)N3CCOCC3)cc2)cc1	3	0	i	i	0	x
C[C@H](NC(=O)C1CCN(C(=O)[C@@H]2CCCN2C(=O)OC(C)(C)C)CC1)C(=O)NCc1ccc(F)cc1	x	-7	x	x	x	x
C#Cc1ccc(NC(=O)C2(C)CCN2C(=O)Cc2ccc(C(C)C)cc2)cc1 (stereo unspecified)	x	4	x	x	x	x
Cc1cccc(OCC(=O)Nc2ccc3c(c2)nc(CCN2CCN(c4ccccn4)CC2)n3C)c1	7	9	100*	i	0	x
CCC1Oc2ccc(C)cc2N(CC(=O)N(Cc2cccnc2)Cc2cccc(F)c2)C1=O (stereo unspecified)	-13	4	100*	i	2	-5
COc1ccc(/C=C/CN2CCCC(CO)(Cc3cccc(Cl)c3)C2)cc1 (stereo unspecified)	-10	1	i	i	0	12
CN(c1cccc(NC(=O)CCSc2ccccc2)c1)S(C)(=O)=O	3	9	i	i	2	1
O=[N+]([O-])c1ccc(N=Nc2ccc(O)cc2O)cc1	-3	-12	100*	i	0	5
COc1cccc(CN2CCc3ccc(NC(=O)CCc4ccc(C)cc4)cc3C2)c1O	-2	-7	25*	i	0	x
O=C(C[n+]1cccc(C(=O)N/N=C/c2cccc([N+](=O)[O-])c2)c1)c1ccccc1	-4	-3	x	i	x	x
CC1(C(=O)NCc2ccccc2)CCC(=O)N1CCCn1ccnc1 (stereo unspecified)	x	-11	x	x	x	x
Cc1ccc2[nH]c3c(N4CCN(Cc5ccc6c(c5)OCO6)CC4)ncnc3c2c1	x	x	x	x	x	-14
Cc1ccc(S(=O)(=O)N(C)C)cc1NC(=O)C(C)OC(=O)c1ccc2c(=O)n3c(nc2c1)CCC3 (stereo unspecified)	-3	-2	x	i	x	x
Cc1ccc(-c2nn(-c3ccccc3)cc2/C=N/NC(=O)c2ccc(Br)o2)cc1	5	5	100*	i	0	-30
COc1ccccc1CNC(=O)/C=C/c1ccc(S(=O)(=O)NCc2ccco2)cc1	4	1	i	i	62*	2
Cc1ccc(-n2cccc2/C=C2/C(=N)N3C(=NC2=O)SN=C3S(C)(=O)=O)cc1Cl	7	-6	i	i	5	0
Cc1cccc(NC(=O)CN(C)C(=O)Cc2ccc(-c3ccccc3)cc2)c1C	5	3	x	x	x	x
Cc1ccc(NS(=O)(=O)c2ccc(C)c(C(=O)NCC(c3ccccc3)N(C)C)c2)cc1 (stereo unspecified)	4	-7	x	i	0	x
Cc1cc(Cl)ccc1OCC(=O)NC(=S)Nc1ccccc1N1CCOCC1	-11	10	i	i	0	14
Cc1ccc(C(C#N)c2ccc3c(C(F)(F)F)cc(C(F)(F)F)nc3n2)cc1 (stereo unspecified)	-5	4	100*	i	2	0
CC(=O)OC[C@@H]1CN(Cc2ccccc2)C[C@H](n2cnc3c(N4CCN(c5ccccc5)CC4)ncnc32)O1	x	-4	x	x	x	x
COC(=O)c1sc(NC(=S)NNC(=O)c2c(Br)c(C)nn2C)c(C(=O)OC)c1C	-1	0	100*	i	0	x
Cc1cccc(OCC(=O)N/N=C\c2cc3c(cc2[N+](=O)[O-])OCO3)c1C	-2	6	25*	i	0	6
CC1CC(C)(C)N(C(=O)CN2C(=O)c3ccccc3C2=O)c2ccccc21 (stereo unspecified)	-6	9	i	-6.2*	1	-15
COc1ccc(CN2CCN(Cc3ccc(Br)cc3)CC2)c(OC)c1OC	5	-4	25*	i	0	x
C/C(=N\Nc1nc(C)c(C)s1)c1ccc([N+](=O)[O-])cc1	12	1	i	-21*	1	14
O=C(Nc1ccc(F)cc1)C(c1ccnc2ccccc12)N1CCN(c2cccc(C(F)(F)F)n2)CC1 (stereo unspecified)	x	-15	x	x	x	x
C/C(=C\C(=O)c1ccccc1)Nc1ccc(Br)c(Cl)c1	1	0	25*	i	0	x
CCCCCn1c(N2CCC(Cc3ccccc3)CC2)nc2c1c(=O)[nH]c(=O)n2C	-12	3	100*	i	3	-5
CC(Cc1ccc(O)c(O)c1)C(C)Cc1ccc(O)c(O)c1 (stereo unspecified)	x	x	100*	x	4	x
